In PubChem BioAssay (Tox21) one finds Potency and outcome data, which are given here for 10 molecules.

The structures appear in SMILES notation. Values joined by “and” are separate entries in the source; they are usually repeats but may differ in a detail not shown here. Equal entries are not always repeated. Records with an inconclusive call do not appear. A structure can be active in one record and inactive in another. Active and inactive are the calls of the source. Unless noted, calls follow the shape of the dose curve; as a rule, active = well fitted curve in the direction sought with a large enough effect in the repeat runs; inconclusive = weak or mixed curves; inactive = no such curve, though single readings can be large; an effect the other way counts as inactive or inconclusive.

A short description of experiment [1]: qHTS assay to identify small molecule agonists of the vitamin D receptor (VDR) signaling pathway - cell viability counter screen (AID 743224). Also: series mostly up to about 63 µM; nearly all actives have a fitted effect of over 50% in size. Summed up: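 VDR-bla cells were preincubated 4 h at 37C/5% CO2, then exposed to compounds for 16 h. After the 2 h room-temperature bla FRET read, CellTiter-Glo was added to the same wells and luminescence read after 30 min.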
(qHTS replaces the single test concentration by a dilution series.)

Experiment [2] is described as follows: qHTS assay to identify small molecule antagonists of the vitamin D receptor (VDR) signaling pathway - cell viability counter screen (AID 743225). Also: nearly all actives have a fitted effect of over 50% in size. Summed up:
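Viability counter screen run in the same wells as the beta-lactamase reporter assay: HEK 293T VDR-UAS-bla cells, 16 h compound exposure at 37C with 3 nM (final) 1-alpha,25-dihydroxyvitamin D3. CellTiter-Glo luminescence, 30 min, room temperature.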

Experiment [3] in a line: qHTS assay to identify small molecule agonists of the NFkB signaling pathway (AID 1159509; active = well fitted curve in the direction sought with a large enough effect in the signal ratio in the repeat runs, not every such curve was filed as active; the % refers to the signal ratio; also: series mostly up to about 61 µM). Summed up:
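NFkB-bla ME-180 cells with a beta-lactamase reporter under an NF-kB response element were plated overnight, treated with compounds in DMSO for 5 hr at 37 C, then loaded with FRET substrate for 1.5 hr at room temperature.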

A short description of experiment [4]: qHTS assay to identify small molecule agonists of the NFkB signaling pathway - cell viability counter screen (AID 1159515; calls by dose curve; also: series mostly up to about 61 µM; nearly all actives have a fitted effect of over 55% in size). Summed up:
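NFkB-bla ME-180 cells, 2,000/well, were plated overnight at 37 C, 5% CO2, then exposed to compounds in DMSO for 5 hr. After the bla FRET read, CellTiter-Glo was added to the same wells; luminescence was read after 30 min at room temperature.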

A short description of experiment [5]: qHTS assay to identify small molecule agonists of the endoplasmic reticulum stress response signaling pathway (AID 1159516; active = well fitted activation curve with a large enough effect in the signal ratio in the repeat runs, not every such curve was filed as active; the % refers to the signal ratio). Summed up: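 CellSensor ESRE-bla HeLa cells, carrying a beta-lactamase reporter driven by the ER stress response element, were plated overnight and exposed to compounds for 5 hr at 37 C. Reporter activity was read as FRET substrate fluorescence after 2 hr at room temperature.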

Experiment [6] can be described thus: qHTS assay to identify small molecule antagonists of the retinoid-related orphan receptor gamma (ROR-gamma) signaling pathway - cell viability counter screen (AID 1159520). Also: nearly all actives have a fitted effect of over 50% in size. Summed up: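 Tet-on ROR gamma CHO cells (1,000/well) were plated 4 hr, given compounds in DMSO for 2 hr at 37 C, then induced with 1 uM final doxycycline for 16 hr. Viability was read as ATP by CellTiter-Glo luminescence after 30 min.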

For experiment [7], the target named is Nuclear receptor ROR-gamma (Homo sapiens) (UniProt P51449). As to the kind of experiment: qHTS assay to identify small molecule antagonists of the retinoid-related orphan receptor gamma (ROR-gamma) signaling pathway (AID 1159521;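 also: CHO cells with doxycycline inducible ROR-gamma driving an RORE luciferase reporter; top concentration of the series differs between compounds; nearly all actives have a fitted effect of over 50% in size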). Summed up:
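Luminescence readout (ONE-Glo, 30 min RT) after 16 h doxycycline induction; loss of signal scored as antagonism. CHO cells with TET-inducible RORγ and RORE-LUC reporter; compounds added 2 h before 1 uM final doxycycline.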

Experiment [8] is described as follows: qHTS assay to identify small molecule agonists of the AP-1 signaling pathway - cell viability counter screen (AID 1159525; calls by dose curve; also: nearly all actives have a fitted effect of over 55% in size). In a few lines: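 ME-180 AP-1-bla, 2500 cells/well, Opti-MEM + 0.5% dialyzed FBS; overnight 37 °C; cpd 15-pt titration, 5 h 37 °C; CellTiter-Glo 30 min RT; luminescence read; normalised to TOAB and DMSO controls.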
Experiment [9] in a line: qHTS assay to identify small molecule agonists of the AP-1 signaling pathway (AID 1159526; calls by dose curve).
Experiment [10] has as its target Retinoic acid receptor RXR-alpha (Homo sapiens) (UniProt P19793). As to the kind of experiment: qHTS assay to identify small molecule agonists of the RXR signaling pathway (AID 1159527; calls by dose curve; also: nearly all actives have a fitted effect of over 35% in size; also: potency is read from the fitted curve at half-maximal effect). In a few lines: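 Agonist mode; 9-cis retinoic acid positive control. HEK 293T UAS-bla reporter cells, 2% charcoal-stripped FBS, 16 hr compound exposure at 37 C/5% CO2. LiveBLAzer B/G FRET substrate 2 hr RT; ex 405, em 460/530 nm.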

Experiment [11] is described as follows: qHTS assay to identify small molecule agonists of the RXR signaling pathway - cell viability counter screen (AID 1159529). Summed up: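 Luminescence from CellTiter-Glo (30 min, RT) measured viability in the same wells as the beta-lactamase reporter readout. Cells: GeneBLAzer RXR-alpha HEK 293T, 2% charcoal-stripped FBS. Compound exposure 16 hr, 37 C.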
The nature of experiment [12]: qHTS assay to identify small molecule antagonists of the retinoid acid receptor (RAR) signaling pathway - cell viability counter screen (AID 1159551). Also: nearly all actives have a fitted effect of over 35% in size. Summed up:
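C3RL4 cells were seeded overnight at 37 C, then treated with compounds plus 1 uM (final) retinol for 6 h at 37 C. Viability was read as ATP by CellTiter-Glo luminescence after 30 min at room temperature.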

The nature of experiment [13]: qHTS assay to identify small molecule antagonists of the retinoic acid receptor (RAR) signaling pathway (AID 1159552; also: nearly all actives have a fitted effect of over 50% in size). In a few lines:
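Luminescence from a RARE luciferase reporter in C3RL4 cells served as read-out. Cells received compounds together with 1 uM final retinol and incubated 6 hr at 37 C before detection reagent was added for 30 min at room temperature.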

The nature of experiment [14]: qHTS assay to identify small molecule agonists of the retinoic acid receptor (RAR) signaling pathway (AID 1159553). Also: potency is read from the fitted curve at half-maximal effect. In a few lines: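 C3RL4 cells carrying a RARE luciferase reporter were plated overnight at 37 C, then exposed to compounds in DMSO for 6 hr at 37 C and 5% CO2. Luminescence was read 30 min after luciferase reagent addition at room temperature.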

Sequence of Retinoic acid receptor RXR-alpha (Homo sapiens) (P19793 whole entry, looked up): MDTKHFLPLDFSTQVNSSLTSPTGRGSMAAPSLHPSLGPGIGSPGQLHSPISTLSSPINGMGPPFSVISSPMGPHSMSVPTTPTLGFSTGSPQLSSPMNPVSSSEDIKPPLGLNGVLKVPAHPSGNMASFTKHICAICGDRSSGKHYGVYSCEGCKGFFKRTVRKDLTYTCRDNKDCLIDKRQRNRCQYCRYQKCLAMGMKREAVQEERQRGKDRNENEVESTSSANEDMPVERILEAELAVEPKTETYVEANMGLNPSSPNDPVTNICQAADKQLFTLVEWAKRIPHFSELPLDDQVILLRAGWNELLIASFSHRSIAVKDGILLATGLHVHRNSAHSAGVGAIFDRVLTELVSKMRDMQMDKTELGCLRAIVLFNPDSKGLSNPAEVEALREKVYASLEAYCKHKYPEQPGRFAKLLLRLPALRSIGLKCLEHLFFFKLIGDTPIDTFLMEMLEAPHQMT

Regarding `CC12CC1(C)C(=O)N(c1cc(Cl)cc(Cl)c1)C2=O` (configuration not stated), the Potency entry in experiment [1], in [7], in [9] and in experiment [10] was “inactive” each time. The molecule was classed as inactive in [2], in experiment [3], in experiment [4], in experiment [5], in [6] and in experiment [8]. For the same molecule, the result in experiment [11] and in experiment [12] was inactive.
Regarding `CCCCC(CC)C(=O)Cl` (configuration not stated), the Potency entry in [1], in experiment [7], in experiment [9], in experiment [10], in experiment [13] and in experiment [14] was “inactive” each time. Further, the result in [2], in experiment [3], in [4], in experiment [5], in [6] and in [8] was inactive. Further, in experiment [12], the molecule was classed as inactive.
Take `Cc1cccc(N)c1C`: the Potency entry in experiment [1], in [7], in experiment [9] and in experiment [14] was “inactive” throughout. Further, the result in experiment [2], in experiment [3], in [4], in experiment [5], in [6] and in experiment [8] was inactive. In addition, the outcome in experiment [11] and in [12] was inactive. In addition, the Potency in experiment [10] was 11.4 µM (active) and inactive.
As for `COP(=S)(OC)Oc1ccc(SC)c(C)c1`, the Potency result in experiment [1], in experiment [7], in [9], in experiment [10] and in experiment [13] was “inactive” throughout. Further, the result in [2], in experiment [3], in experiment [4], in [5], in experiment [6] and in [8] was inactive. In addition, the call in [12] was inactive. Moreover, the Potency in experiment [14] was 19.3 µM (active).
Take `C/C=C/c1ccc2c(c1)OCO2`: the Potency entry in experiment [1], in experiment [7], in experiment [9], in experiment [10] and in experiment [14] was “inactive” each time. Also, the result in experiment [2], in experiment [3], in [4], in [5], in experiment [6] and in experiment [8] was inactive. In experiment [12], the call was inactive.
As for `Nc1cc(Cl)cc(Cl)c1`, the Potency result in [1], in experiment [7], in [9], in experiment [10] and in experiment [14] was “inactive” each time. Further, the call in [2], in [3], in experiment [4], in experiment [5], in experiment [6] and in experiment [8] was inactive. Also, the molecule was classed as inactive in experiment [12].
As for `CCNc1nc(Cl)nc(NC(C)C)n1`, the Potency entry in [1], in [7], in experiment [9] and in [10] was “inactive” each time. For the same molecule, the outcome in [2], in [3], in experiment [4], in experiment [5], in experiment [6] and in experiment [8] was inactive. For the same molecule, the outcome in experiment [11] and in [12] was inactive.
Take `Nc1ccc([As](=O)(O)O)cc1`: the Potency result in [1], in experiment [7], in [9] and in experiment [10] was “inactive” in each case. Further, the molecule was classed as inactive in [2], in experiment [3], in [4], in experiment [5], in [6] and in experiment [8]. The result in experiment [12] was inactive.
In the case of `Cc1cc(O)ccc1Cl`, the Potency entry in experiment [1], in experiment [7], in experiment [9] and in experiment [14] was “inactive” each time. Further, the outcome in experiment [2], in [3], in experiment [4], in experiment [5], in experiment [6] and in [8] was inactive. Moreover, in experiment [12], the molecule was called inactive. In addition, the Potency entry in experiment [10] was “inactive and 12.3 µM (active)”.
Take `Cc1ccccc1N`: the Potency entry in [1], in experiment [7], in experiment [9] and in [10] was “inactive” each time. The molecule was called inactive in experiment [2], in experiment [3], in [4], in experiment [5], in experiment [6] and in [8]. The result in experiment [11] and in [12] was inactive.
